The text below walks through data of PubChem BioAssay (NCATS).

The nature of assay [1]: AP1 Signaling Pathway (AID 357; active means well fitted curve in either direction with a large enough effect, not every such curve was filed as active;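 further: ME-180 reporter cells stimulated with EGF at its EC50 level; on the % scale 0 is the no-effect control and ±100 the full control effect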). To be noted: ME-180 AP-1-bla reporter, EGF-induced, beta-lactamase ratio, 5 h. The method in brief:
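AP-1-bla ME-180 cells, Opti-MEM + 0.5% dialyzed FBS, plated overnight 37 °C. Cpd titration + EC50 EGF, 5 h 37 °C. CCF4 2.5 h RT; ex 405, em 460/530 ratio → %activity, AC50.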

Assay [2] deals with Cytochrome P450 1A2 (Homo sapiens) (UniProt P05177). Put plainly: p450-cyp1a2 (AID 410; calls by dose curve; further: potency means the concentration at half of the fitted maximal effect;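 on activity change, negative = inhibition: -100% = full effect of reference inhibitor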). In a few lines:
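Luminescent readout of luciferin formed from Luciferin-ME by human CYP1A2; data normalized against complete inhibition by 57 uM furafylline. Enzyme 20nM, substrate 100uM at Km, 100mM KPO4 buffer, 60 min reaction at room temperature.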

Assay [3] is described as follows: Stat Signaling Pathway (AID 446; active means well fitted curve in either direction with a large enough effect, not every such curve was filed as active;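 further: ME-180 cervical cancer cells given 40 pM IL-6 alongside compound; SIE-controlled beta-lactamase reporter measured as 460/530 nm FRET emission ratio; on the % scale 0 is the no-effect control and ±100 the full control effect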). To be noted: ME-180 SIE beta-lactamase reporter, IL-6 stimulated, 5 h. The method in brief:
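Screening format detects activators and inhibitors alike: ME-180 SIE-bla cells stimulated at 40 pM IL-6 for 5 hrs with compound, then dual-emission beta-lactamase read at 405 nm excitation.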

Assay [4] concerns the target Glucocorticoid receptor (Homo sapiens) (UniProt P04150). Put plainly: GR-GFP Redistribution (AID 450;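 active means compounds whose dose series gives a full or clear partial fitted curve of increased nuclear translocation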; further: potency means the concentration at half of the fitted maximal effect). To be noted: U2OS GR-GFP nuclear translocation, laser cytometry, 2 h.
The target is the same in assay [5]. The assay can be described thus: GR-EFC Redistribution (AID 451; calls by dose curve; further: potency means the concentration at half of the fitted maximal effect). To be noted: CHO-K1 GR-EFC translocation, beta-gal luminescence, 2 h. In a few lines:
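Translocation of GR-ED fusion to nuclear EA restores b-gal, read by luminescence after 1 h room-temperature detection. Engineered CHO-K1 biosensor cells, 1,000/well, exposed 2 h at 37 C to titrations up to 46 uM final.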

Assay [6] concerns the target Mitogen-activated protein kinase 10 (Mus musculus) (UniProt Q61831). The assay can be described thus: JNK3 AlphaScreen Assay (AID 530; active means well fitted curve in either direction with a large enough effect, not every such curve was filed as active;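 further: kinase came from lysate of stimulated human HepG2 cells; signal reports phosphorylation of biotinylated GST-cJun 1-79 at Ser73 with 10 µM ATP; on the % scale 0 is the no-effect control and ±100 the full control effect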). The method in brief: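 Compound titrations were preincubated 15 minutes at room temperature with substrate, antibody and pre-activated JNK3-containing HepG2 lysate. Reactions were started with 10 uM ATP and stopped with EDTA-containing bead buffer for AlphaScreen detection.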

The target in assay [7] is 3',5'-cyclic-AMP phosphodiesterase 4B (Homo sapiens) (UniProt Q07343). Put plainly: qHTS Assay for Inhibitors of PDE-IV (AID 607; active means well fitted activation curve with a large enough effect in the main read-out, with a control signal flat, not every such curve was filed as active; further: % of control where 0% means no effect). The method in brief:
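The readout is membrane depolarisation from a cAMP-sensing CNG channel, detected with a potential dye at ex 535/em 590. Cells were HEK293-derived (endogenous PDE-IV) at 1000 cells/well, titrated up to 22.9 uM final.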

Assay [8] has as its target Cytochrome P450 3A4 (Homo sapiens) (UniProt P08684). The assay can be described thus: qHTS Assay for Activators of Cytochrome P450 3A4 (AID 885). Further: nearly all actives have a fitted effect of over 65% in size. The method in brief: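 Steps: enzyme/substrate mix dispensed; compound added, 10 min RT; NADPH regeneration solution added, 60 min RT; luciferin detection buffer stops reaction; 20 min later luminescence measured.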
(Quantitative high-throughput screening tests each substance at several concentrations.)

For assay [9], the target named is Cytochrome P450 2D6 (Homo sapiens) (UniProt P10635). The assay can be described thus: qHTS Assay for Inhibitors and Substrates of Cytochrome P450 2D6 (AID 891). Further: potency means the concentration at half of the fitted maximal effect; nearly all actives have a fitted effect of over 60% in size. The method in brief: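 Human CYP2D6 (5 nM) with 30 uM Luciferin-ME EGE (at Km) in 100 mM KPO4, compound preincubated 10 min, then NADPH regeneration system for 60 min at room temperature. Luciferin read by luminescence; normalized to 1.43 uM quinidine.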

The target in assay [10] is Cytochrome P450 2C19 (Homo sapiens) (UniProt P33261). The assay can be described thus: qHTS Assay for Inhibitors and Substrates of Cytochrome P450 2C19 (AID 899). Further: nearly all actives have a fitted effect of over 60% in size. Further: potency means the concentration at half of the fitted maximal effect. The method in brief: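 Reactions contain 5nM enzyme, 10uM Luciferin-H EGE (KM) and 50mM KPO4; compound preincubates 10 min at 37C, NADPH regeneration starts turnover for 60 min. Luminescence after detection reagent gives activity.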

Assay [11] deals with Zika virus NS2B-NS3 protease. The assay can be described thus: Primary screen GU AMC qHTS for Zika virus inhibitors (AID 1347154).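 Further: 0% = no-inhibitor control and -100% = no-enzyme control; nearly all actives have a fitted effect of over 70% in size.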 The method in brief: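 Fluorogenic AMC-substrate cleavage by noncovalent NS2B-NS3 protease complex (25 nM, pH 8.0 Tris buffer with Tween 20) followed for 15 minutes at room temperature (~20% conversion). Percent inhibition from ex340/em450 signal change, fitted by 4-parameter Hill equation.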

The nature of assay [12]: Primary qHTS for small molecule stabilizers of the endoplasmic reticulum resident proteome: Secreted ER Calcium Modulated Protein (SERCaMP) assay (AID 1508630). Further: on the % scale 0 is the no-effect control and ±100 the full control effect. In a few lines:
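GLuc-SERCaMP-expressing SH-SY5Y cells, pretreated 16 h with compound, are challenged with thapsigargin to empty ER calcium stores; after 4 h, coelenterazine is added directly to the medium and luminescence is imaged.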

The target in assay [13] is Ubiquitin carboxyl-terminal hydrolase 1 (Homo sapiens) (UniProt O94782). The assay can be described thus: Inhibitors of USP1/UAF1: Pilot qHTS (AID 504865).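 Further: rhodamine fluorescence freed from ubiquitin-rhodamine substrate followed over time; top concentration of the series differs between compounds; on the % scale 0 is the no-effect control and ±100 the full control effect; nearly all actives have a fitted effect of over 35% in size.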 The method in brief: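 Deubiquitinase activity followed as kinetic rhodamine fluorescence release from 150 nM Ub-Rho. 1 nM USP1/UAF1 with compound, after 15 min room-temperature preincubation, in HEPES pH 7.8 buffer containing TCEP, EDTA, BSA and Tween-20.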

Assay [14] deals with DNA dC->dU-editing enzyme APOBEC-3G (Homo sapiens) (UniProt Q9HC16). The assay can be described thus: qHTS for inhibitors of Vif-A3G interactions: Validation (AID 588379). Further: 0% is about no effect. In a few lines:
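HeLa cells stably expressing Vif and A3G-eYFP, 700 cells/well, incubated overnight at 37 deg C, then exposed to compound overnight at 37 deg C. Inhibition of Vif-mediated degradation read as increased yellow fluorescence (Ex 488/Em 500-530) by laser-scanning cytometry.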

The nature of assay [15]: NFAT Signaling Pathway (AID 444; active means well fitted curve in either direction with a large enough effect, not every such curve was filed as active). To be noted: Jurkat NFAT-bla M1, carbachol, beta-lactamase ratio, 5 h. In a few lines: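 Read-out: CCF4 FRET ratio (460 nm/530 nm) after 1 h RT dye loading, used for %activity and AC50 from titration series. Cells: Jurkat NFAT-β-lactamase/M1 line, treated with compound plus 1 uM carbachol for 5 h, 37 °C.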
The target in assay [16] is Cytochrome P450 3A4 (Homo sapiens) (UniProt P08684). The assay can be described thus: qHTS Assay for Inhibitors and Substrates of Cytochrome P450 3A4 (AID 884). Further: potency means the concentration at half of the fitted maximal effect; nearly all actives have a fitted effect of over 50% in size. The method in brief: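 20 nM human CYP3A4 with 25 uM Luciferin-PPXE (at KM) in 200 mM KPO4, preincubated 10 min with compound; NADPH regeneration started a 60 min RT reaction. Luciferin detected by luminescence, normalized to 57 uM ketoconazole as full inhibition.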

Each structure is given as a SMILES string. Results filed as inconclusive are left out. Calls of active or inactive are those of the source. Unless noted, the call rests on the fitted dose curve; in most records, active means well fitted curve in the direction sought with a large enough effect; inconclusive means small, poorly fitted or top-dose-only effect, or another doubt; inactive means no such curve, though single readings can be large; an effect the other way counts as inactive or inconclusive. Non-standard residues stand in square brackets, D forms with d. Residues, ends and D or L forms follow the SMILES beside them.

Chain of Cytochrome P450 1A2 (Homo sapiens) (P05177 whole entry, looked up): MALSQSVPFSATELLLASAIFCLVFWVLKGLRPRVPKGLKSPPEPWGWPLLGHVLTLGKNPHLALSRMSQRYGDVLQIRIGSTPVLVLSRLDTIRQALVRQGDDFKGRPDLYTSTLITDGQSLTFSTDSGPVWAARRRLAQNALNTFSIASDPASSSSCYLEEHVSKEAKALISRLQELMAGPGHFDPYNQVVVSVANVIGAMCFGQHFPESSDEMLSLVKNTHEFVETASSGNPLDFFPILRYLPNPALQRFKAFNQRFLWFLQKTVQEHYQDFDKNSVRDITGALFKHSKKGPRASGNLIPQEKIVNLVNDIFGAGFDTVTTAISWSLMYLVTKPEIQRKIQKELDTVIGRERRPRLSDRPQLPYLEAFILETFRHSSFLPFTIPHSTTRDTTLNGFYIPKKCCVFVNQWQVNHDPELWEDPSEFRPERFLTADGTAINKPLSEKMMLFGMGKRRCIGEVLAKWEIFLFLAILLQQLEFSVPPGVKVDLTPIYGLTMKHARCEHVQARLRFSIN
Chain of Glucocorticoid receptor (Homo sapiens) (P04150 whole entry, looked up): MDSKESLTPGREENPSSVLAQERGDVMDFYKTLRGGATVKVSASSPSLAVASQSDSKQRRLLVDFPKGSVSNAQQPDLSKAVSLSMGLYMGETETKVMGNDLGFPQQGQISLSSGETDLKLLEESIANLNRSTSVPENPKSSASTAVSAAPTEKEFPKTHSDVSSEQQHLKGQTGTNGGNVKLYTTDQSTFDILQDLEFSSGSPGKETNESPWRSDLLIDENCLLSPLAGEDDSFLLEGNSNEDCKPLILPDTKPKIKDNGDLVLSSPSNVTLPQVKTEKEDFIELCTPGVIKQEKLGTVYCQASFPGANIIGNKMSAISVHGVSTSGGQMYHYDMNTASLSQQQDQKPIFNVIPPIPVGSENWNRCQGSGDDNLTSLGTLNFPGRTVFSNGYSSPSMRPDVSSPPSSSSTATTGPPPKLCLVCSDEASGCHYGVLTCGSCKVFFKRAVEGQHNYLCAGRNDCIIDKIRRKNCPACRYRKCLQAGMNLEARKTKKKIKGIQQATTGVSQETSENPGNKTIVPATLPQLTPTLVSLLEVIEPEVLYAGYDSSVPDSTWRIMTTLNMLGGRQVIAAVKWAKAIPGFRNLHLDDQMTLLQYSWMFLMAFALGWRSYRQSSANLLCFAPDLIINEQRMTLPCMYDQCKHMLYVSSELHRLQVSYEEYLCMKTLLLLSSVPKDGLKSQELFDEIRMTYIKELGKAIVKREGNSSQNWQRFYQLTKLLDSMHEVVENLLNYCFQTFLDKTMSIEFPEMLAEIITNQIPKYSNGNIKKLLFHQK
Chain of DNA dC->dU-editing enzyme APOBEC-3G (Homo sapiens) (Q9HC16 whole entry, looked up): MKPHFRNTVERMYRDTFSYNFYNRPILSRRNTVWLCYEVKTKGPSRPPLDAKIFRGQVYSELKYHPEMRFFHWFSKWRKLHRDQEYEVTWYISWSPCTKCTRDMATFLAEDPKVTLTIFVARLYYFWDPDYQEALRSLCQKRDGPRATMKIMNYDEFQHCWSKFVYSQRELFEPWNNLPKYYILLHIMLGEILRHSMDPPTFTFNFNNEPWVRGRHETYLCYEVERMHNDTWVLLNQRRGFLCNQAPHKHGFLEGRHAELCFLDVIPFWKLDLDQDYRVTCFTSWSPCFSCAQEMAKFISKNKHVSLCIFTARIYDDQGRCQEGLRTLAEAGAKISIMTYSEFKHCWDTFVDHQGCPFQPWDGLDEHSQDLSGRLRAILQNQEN
Chain of 3',5'-cyclic-AMP phosphodiesterase 4B (Homo sapiens) (Q07343 whole entry, looked up): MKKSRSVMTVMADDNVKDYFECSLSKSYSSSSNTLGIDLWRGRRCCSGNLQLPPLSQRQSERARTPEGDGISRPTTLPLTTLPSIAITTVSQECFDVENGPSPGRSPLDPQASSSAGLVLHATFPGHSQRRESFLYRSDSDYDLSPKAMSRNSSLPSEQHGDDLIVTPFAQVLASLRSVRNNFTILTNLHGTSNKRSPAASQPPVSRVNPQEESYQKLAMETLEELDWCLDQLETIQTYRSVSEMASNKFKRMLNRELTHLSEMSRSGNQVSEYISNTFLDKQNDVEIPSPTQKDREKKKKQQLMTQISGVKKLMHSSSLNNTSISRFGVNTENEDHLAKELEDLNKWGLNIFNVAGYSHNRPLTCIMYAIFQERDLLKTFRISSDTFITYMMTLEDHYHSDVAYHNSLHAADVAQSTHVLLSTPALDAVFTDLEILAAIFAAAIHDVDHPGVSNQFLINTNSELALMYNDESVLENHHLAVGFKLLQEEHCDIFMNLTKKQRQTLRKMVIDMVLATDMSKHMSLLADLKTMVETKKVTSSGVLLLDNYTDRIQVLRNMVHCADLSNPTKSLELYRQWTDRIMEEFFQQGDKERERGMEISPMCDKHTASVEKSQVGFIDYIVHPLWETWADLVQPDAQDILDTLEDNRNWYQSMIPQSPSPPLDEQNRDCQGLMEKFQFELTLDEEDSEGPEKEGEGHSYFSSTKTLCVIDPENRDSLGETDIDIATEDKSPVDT
Chain of Cytochrome P450 3A4 (Homo sapiens) (P08684 whole entry, looked up): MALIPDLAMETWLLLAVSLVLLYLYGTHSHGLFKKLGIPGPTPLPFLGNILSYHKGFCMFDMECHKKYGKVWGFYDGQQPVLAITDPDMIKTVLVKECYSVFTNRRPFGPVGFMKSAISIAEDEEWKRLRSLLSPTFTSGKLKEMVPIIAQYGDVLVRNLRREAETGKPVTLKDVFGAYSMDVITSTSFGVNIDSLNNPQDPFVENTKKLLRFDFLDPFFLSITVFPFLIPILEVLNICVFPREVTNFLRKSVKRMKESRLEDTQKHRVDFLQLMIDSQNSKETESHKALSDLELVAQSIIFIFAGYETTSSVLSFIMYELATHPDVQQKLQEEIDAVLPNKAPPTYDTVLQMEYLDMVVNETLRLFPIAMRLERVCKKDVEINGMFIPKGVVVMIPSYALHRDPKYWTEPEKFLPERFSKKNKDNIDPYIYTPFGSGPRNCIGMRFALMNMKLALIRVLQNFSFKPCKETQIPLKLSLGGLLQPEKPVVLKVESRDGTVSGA
Chain of Ubiquitin carboxyl-terminal hydrolase 1 (Homo sapiens) (O94782 whole entry, looked up): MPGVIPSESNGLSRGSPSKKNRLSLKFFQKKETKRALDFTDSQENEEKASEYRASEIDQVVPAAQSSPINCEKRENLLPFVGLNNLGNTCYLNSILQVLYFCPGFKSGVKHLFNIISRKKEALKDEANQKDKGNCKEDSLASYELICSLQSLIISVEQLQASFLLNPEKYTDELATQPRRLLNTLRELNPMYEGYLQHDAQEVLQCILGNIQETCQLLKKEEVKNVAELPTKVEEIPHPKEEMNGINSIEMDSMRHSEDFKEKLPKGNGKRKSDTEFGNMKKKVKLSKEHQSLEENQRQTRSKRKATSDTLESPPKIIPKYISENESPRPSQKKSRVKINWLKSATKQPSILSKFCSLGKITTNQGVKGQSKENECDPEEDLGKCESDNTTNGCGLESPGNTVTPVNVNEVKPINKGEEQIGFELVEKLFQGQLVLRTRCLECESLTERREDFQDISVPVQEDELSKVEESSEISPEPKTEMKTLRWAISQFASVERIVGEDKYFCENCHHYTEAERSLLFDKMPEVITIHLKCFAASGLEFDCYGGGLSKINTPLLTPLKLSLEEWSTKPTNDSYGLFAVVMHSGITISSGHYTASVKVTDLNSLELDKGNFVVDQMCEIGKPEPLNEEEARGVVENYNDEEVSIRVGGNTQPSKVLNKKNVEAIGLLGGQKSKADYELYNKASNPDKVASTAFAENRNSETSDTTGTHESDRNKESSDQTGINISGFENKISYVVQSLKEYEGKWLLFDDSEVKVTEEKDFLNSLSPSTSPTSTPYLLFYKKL
Chain of Cytochrome P450 2C19 (Homo sapiens) (P33261 whole entry, looked up): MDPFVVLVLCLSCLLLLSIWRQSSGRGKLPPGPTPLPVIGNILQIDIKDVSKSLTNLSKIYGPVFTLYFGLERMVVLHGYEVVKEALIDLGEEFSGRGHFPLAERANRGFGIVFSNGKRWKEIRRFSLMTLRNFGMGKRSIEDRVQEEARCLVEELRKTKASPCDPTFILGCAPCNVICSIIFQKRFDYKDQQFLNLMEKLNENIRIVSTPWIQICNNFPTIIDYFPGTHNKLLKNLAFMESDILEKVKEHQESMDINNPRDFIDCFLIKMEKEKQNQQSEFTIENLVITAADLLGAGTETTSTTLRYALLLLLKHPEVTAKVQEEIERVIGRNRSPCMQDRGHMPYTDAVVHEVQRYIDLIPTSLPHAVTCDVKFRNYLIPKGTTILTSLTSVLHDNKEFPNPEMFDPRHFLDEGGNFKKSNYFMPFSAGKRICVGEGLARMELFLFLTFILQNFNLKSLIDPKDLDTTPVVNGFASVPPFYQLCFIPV
Chain of Cytochrome P450 2D6 (Homo sapiens) (P10635 whole entry, looked up): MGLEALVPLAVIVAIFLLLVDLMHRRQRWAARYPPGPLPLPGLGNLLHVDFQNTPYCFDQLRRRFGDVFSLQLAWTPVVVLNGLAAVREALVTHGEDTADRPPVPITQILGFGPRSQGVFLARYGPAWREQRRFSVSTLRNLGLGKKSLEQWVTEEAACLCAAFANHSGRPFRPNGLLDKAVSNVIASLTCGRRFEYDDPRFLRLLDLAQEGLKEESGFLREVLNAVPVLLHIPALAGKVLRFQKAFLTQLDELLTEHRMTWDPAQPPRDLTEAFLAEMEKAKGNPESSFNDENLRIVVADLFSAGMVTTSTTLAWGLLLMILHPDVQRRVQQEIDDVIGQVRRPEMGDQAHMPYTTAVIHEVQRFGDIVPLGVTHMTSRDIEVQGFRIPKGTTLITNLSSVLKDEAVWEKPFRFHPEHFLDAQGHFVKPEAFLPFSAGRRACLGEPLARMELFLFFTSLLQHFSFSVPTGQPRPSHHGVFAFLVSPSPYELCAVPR

Consider `CC[N+](C)(CC)CCC[n+]1c(-c2ccccc2)c2cc(N)ccc2c2ccc(N)cc21`, for which, in assay [1] (at 17.2 µM (top of the series)), the activity change, negative = inhibition is 5.27% (inactive). The Potency in assay [2] is 12.6 µM (active); in assay [4], > 20.6 µM (inactive); in [5], > 20.6 µM (inactive); in [9] it was 6.31 µM (active); in [10] it was 1.58 µM (active). The activity, negative = inhibition in assay [3] (at 17.2 µM (top of the series)) is -13.1% (inactive). The Potency result in [6], in assay [7], in assay [8], in assay [11] and in [12] was “inactive” in each case.

Consider `CCCCN1CCC(CCC(=O)c2cc(Cl)c(N)cc2OC)CC1`, for which the Potency entry in assay [2], in assay [6], in assay [7], in assay [13], in [14] and in assay [11] was “inactive” each time. The Potency result in [12] is “inactive”. Also, the Potency in assay [4] and in assay [5] was > 46 µM (inactive) each time.

Take `C[C@@H](C[C@H](N)C(=O)O)C(=O)O`: the activity change, negative = inhibition was -5.85% (inactive) in [1] (at 7.69 µM (top of the series)), -18.7% [at 11.4 µM] (inactive) in assay [2], 21.8% (inactive) in assay [15] (at 7.69 µM (top of the series)) and -4.43% [at 11.4 µM] (inactive) in assay [6]. The activity, negative = inhibition was 15.7% (inactive) in assay [3] (at 7.69 µM (top of the series)) and 46.1% [at 11.4 µM] (inactive) in assay [10]. Besides, the Potency in assay [4] is > 46 µM (inactive); in [5], > 9.22 µM (inactive). Besides, the Potency result in assay [7], in [11] and in assay [12] was “inactive” throughout.

As to `OCc1cc([C@@H](O)CNCCCCCCOCCCCc2ccccc2)ccc1O`, the activity change, negative = inhibition in assay [1] (at 38 µM (top of the series)) is 9.46% (inactive); in assay [15] (at 38 µM (top of the series)) it was -1.3% (inactive). Besides, in assay [3] (at 38 µM (top of the series)), the activity, negative = inhibition was -26.7% (inactive). Besides, the Potency in [4] and in assay [5] was > 46 µM (inactive) each time. Also, the Potency entry in assay [6], in [7], in assay [14], in assay [11] and in assay [12] was “inactive” each time.

Consider `Fc1ccc(-c2nc3n(c2-c2ccncc2)CCS3)cc1`, for which, in assay [16], the Potency is 15.8 µM (active). For the same compound, the Potency entry in [8], in assay [11] and in [12] was “inactive” throughout.

Consider `CN[C@@H]1[C@H](O)[C@H](O[C@@H]2[C@H](O)[C@@H](O[C@H]3O[C@H]([C@@H](C)NC)CC[C@H]3N)[C@@H](N)C[C@H]2N)OC[C@]1(C)O`, for which the Potency result in assay [11] and in assay [12] was “inactive” throughout.

For `CCCCC[C@H](O)CC(=O)CCc1ccc(O)c(OC)c1`, the Potency result in [11] and in [12] was “inactive” in each case.

Regarding `CCC(=O)N[C@@H]1CCc2cccc(OC)c2C1`, the Potency in assay [2] was 12.6 µM (active); in assay [4], > 46 µM (inactive); in [5], > 46 µM (inactive). Also, the Potency entry in [6], in assay [7], in assay [13], in [14], in [11] and in assay [12] was “inactive” each time.

On to `CSCC[C@H](C=O)NC(=O)[C@H](CC(C)C)NC(=O)[C@H](CC(C)C)NC(C)=O` (Ac-Leu-Leu-[dM]-aldehyde), for which the Potency result in assay [2], in assay [6], in assay [7], in assay [13], in assay [14] and in assay [11] was “inactive” in each case. For the same compound, the Potency entry in [12] was “inactive”. Also, the Potency in assay [4] and in [5] was > 46 µM (inactive) each time.

For `CCCCCCc1c(C[C@H](N)C(=O)O)o[nH]c1=O`, the Potency in assay [2] is 31.6 µM (active); in assay [4] it was > 46 µM (inactive); in assay [5], > 46 µM (inactive). Moreover, the Potency entry in [6], in [7], in assay [13], in [14], in assay [11] and in assay [12] was “inactive” in each case.

For `CCCCC[C@H](O)/C=C/[C@@H]1[C@@H](CCCCCCC(=O)O)[C@@H](O)C[C@H]1O`, the activity change, negative = inhibition was 8.11% (inactive) in assay [1] (at 17.2 µM (top of the series)), 8.46% [at 6.83 µM] (inactive) in assay [11] and -7.27% [at 3.88 µM] (inactive) in [12]. The activity, negative = inhibition in assay [3] (at 17.2 µM (top of the series)) was 2.03% (inactive). Moreover, the Potency in assay [4] is > 20.6 µM (inactive).
